Laboratory results taken from PubChem BioAssay (NCI).
This is part of a sample that, as a whole, favours compounds with a hit. Of some 83,000 tested, about 20% had one in any assay.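 Step 1: grow cells in 96-well plates. Step 2: add test compound at a single concentration. Step 3: incubate 48 h. Step 4: record percent growth.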 Activity calls are given as the source filed them. The calls were made as follows: active = growth percent below 10; inactive = the rest.

Columns and labels:
Test in all cases: NCI-60 one-dose screen, 48 h (100 = growth as untreated, 0 = no growth, -100 = all killed)
Conditions in all cases: 10 µM unless noted
[1] = tested on: NCI-H23 lung
[2] = tested on: NCI-H226 lung
[3] = tested on: NCI-H322M lung
[4] = tested on: HOP-62 NSCLC
[5] = tested on: NCI-H460 lung
[6] = tested on: HOP-92 NSCLC
[7] = tested on: NCI-H522 lung
[8] = tested on: A549/ATCC NSCLC
[9] = tested on: 786-0 renal
[10] = tested on: COLO 205 colon

Measured: growth

N#Cc1c(N)nn(C(=O)c2ccc(NC(=O)c3ccccn3)cc2)c1-c1ccc(Cl)cc1
active: [4] -18.4% | [6] 7.04% | [9] 9.76% | [10] 1.15%
inactive: [1] 20% | [2] 20.1% | [3] 22.2% | [5] 15.9% | [7] 36.3% | [8] 35.4%

CCN(CC)c1nc(SCC(=O)Nc2nc3ccc(C)cc3s2)nc(-c2ccccc2)c1C#N
inactive: [1] 103% | [2] 86.2% | [3] 88.8% | [4] 91.9% | [5] 99.4% | [6] 55.4% | [7] 82.5% | [8] 79.4% | [9] 93.8% | [10] 102%

Nc1n[nH]c2cc(F)c([C@@H]3Nc4c(F)cc5[nH]ncc5c4[C@H]4C5CCC(C5)[C@@H]34)cc12 (stereo not given in full)
active: [5] 2.33% | [10] -8.08%
inactive: [1] 25.5% | [2] 46.3% | [3] 57% | [4] 27.9% | [6] 33.8% | [7] 14.9% | [8] 19.4% | [9] 29.2%

COc1ccc(-c2nc(SCC(=O)Nc3nc(-c4ccccc4)cs3)[nH]c(=O)c2C#N)cc1
inactive: [1] 88.3% | [2] 85% | [3] 90.7% | [4] 82.4% | [5] 114% | [6] 81.5% | [7] 84% | [8] 104% | [9] 100% | [10] 112%

O=c1[nH]nc(-c2ccccc2)c2c(-c3ccccc3)onc12
active: [6] -6.41% | [7] -22.5%
inactive: [1] 50.4% | [2] 55.4% | [3] 59.8% | [4] 34.4% | [5] 17% | [8] 58.5% | [9] 45% | [10] 11.3%

CC1=CN2C(=O)C3C4=C(CCCC4)SC3N=C2CN1c1c(C)cccc1C (stereo not given)
inactive: [1] 91.1% | [2] 71% | [3] 109% | [4] 82.5% | [5] 76.6% | [6] 55.2% | [7] 77.4% | [8] 82.4% | [9] 75.9% | [10] 110%

COc1cc(C2CC(c3ccc(Nc4ccnc5cc(Cl)ccc45)cc3)=NN2C=O)cc(OC)c1OC (stereo not given)
active: [6] -3.68%
inactive: [1] 89.2% | [2] 102% | [3] 107% | [4] 84.4% | [5] 57.2% | [7] 71.7% | [8] 72.4% | [9] 63.8% | [10] 95.6%

Cc1c(C(=O)N[C@@H](Cc2ccccc2)C(=O)C(=O)NCCc2ccccc2)[nH]c2ccccc2c1=O
inactive: [1] 93.5% | [2] 101% | [3] 96.2% | [4] 111% | [5] 87.2% | [6] 116% | [7] 97.6% | [8] 98.8% | [9] 107% | [10] 31.2%

N[C@@H](CCCCNCC(=O)O)C(=O)O
inactive: [1] 95.1% | [2] 98.4% | [3] 110% | [4] 101% | [5] 103% | [6] 64.5% | [7] 96.3% | [8] 101% | [9] 97.2% | [10] 111%

Cn1cc(-c2csc(-c3cccc(F)c3)n2)c2cccnc21
active: [1] -62.7% [100 µM] | [2] -14.4% [100 µM] | [3] -22% [100 µM] | [4] -69.2% [100 µM] | [5] -59.6% [100 µM] | [6] -59.6% [100 µM] | [7] -27.6% [100 µM] | [8] 1% [100 µM] | [9] -81.6% [100 µM] | [10] -66.5% [100 µM]

CCN(CC)CCCNc1ccc(Nc2ccc(OC)cc2)cc1
inactive: [1] 92.3% | [2] 110% | [3] 83.3% | [4] 98.1% | [5] 64.2% | [6] 83.6% | [7] 64% | [8] 92.1% | [9] 94.2% | [10] 85.7%

CC1SC(c2ccc(OCc3ccccc3)cc2)N(NC(=O)C(O)(c2ccccc2)c2ccccc2)C1=O (stereo not given)
inactive: [1] 61% | [2] 84.5% | [3] 49.1% | [4] 79% | [5] 38.5% | [6] 50.7% | [7] 24.4% | [8] 49.3% | [9] 59.6% | [10] 30.8%

Cn1c(-c2c(N)n(Cc3ccc(C(F)(F)F)cc3)c3nc(C#N)c(C#N)nc23)nc2ccccc21
active: [1] 1.21% | [2] -1.51% | [3] -4.98% | [5] 4.01% | [6] -48% | [7] -3.31% | [9] 3.33% | [10] -89.7%
inactive: [4] 21.3% | [8] 12%
